Sampled rows, rich in hits. Any-hit rate of the full collection: about 2.4%.
D2 PAM-1: human D2 receptor positive allosteric modulation. P14416. DiscoveRx D2 beta-arrestin cells, luminescence, 90 min; 100% = 57 uM dopamine signal. AID 624464. 360,000 tested, 0.23% active. potentiation, % (no concentration beside the values); in the data active means potentiation above about 50%; inconclusive means mostly about 30% to 49%
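D2 cells co-treated with compound plus 50 nM dopamine (EC20) for 90 min at 37 deg C to detect potentiation. Beta-arrestin recruitment was read as enzyme-fragment luminescence after 1 h at ambient temperature. Full response was set by 57 uM dopamine.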
D2 antag: antagonists of human D2 dopamine receptor | inhibition, % at 10 µM | P14416 | HEK293 TREx D2 cells, calcium flux, dopamine EC80 | AID 485344 | 340,000 tested, 2% active; in the data active means inhibition above about 30%; inactive means below that, where a call was filed
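Tetracycline-induced HEK293 T-REx cells expressing D2 force-coupled to calcium signalling were dye-loaded, exposed to compound for 180 s, then challenged with an EC80 of dopamine; calcium flux was followed kinetically for a further 180 s.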
D2 ag-1: agonists of human D2 dopamine receptor. HEK293 T-REx D2 cells, calcium flux agonist mode. activation, % at 2 µM. 340,000 tested, 0.53% active. AID 485358;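 active means activation over 3 SD above normal in the single-dose calcium agonist read, cut at about 30% in these data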
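Tetracycline-induced HEK293 T-REx cells with force-coupled D2 receptor, plated overnight at 30 C, loaded with no-wash calcium dye. After a 10 s baseline, compound was pin-added and calcium flux read kinetically for 180 s; calcium rises flagged agonists.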
D2 PAM-2: positively modulates the human D2 dopamine receptor allosterically; 340,000 tested, 0.34% active; HEK293 T-REx D2, calcium flux, EC20 dopamine potentiation; potentiation, % at 10 µM;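 active means potentiation over 3 SD above the plate norm, cut at about 30% in these data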
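Potentiation of an EC20 dopamine calcium response measured kinetically over 180 s, after a preceding 180 s compound-only read flagging agonists. Cells: inducible Hek293 Trex D2 line, 4000/well, cultured overnight at 30 C before dye loading.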
D2 ag-2: activates the human D2 dopamine receptor. 360,000 tested, 0.084% active. DiscoveRx PathHunter D2 beta-arrestin, luminescence, 90 min; 100% = 57 uM dopamine signal. P14416. activation, % (no concentration beside the values); in the data active means activation above about 40%; inconclusive means between about 15% and that limit
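Agonist mode: compounds alone added to overnight-plated D2 PathHunter cells for 90 min at 37 C, with 57 uM final dopamine (EC100) defining full response. Beta-arrestin recruitment detected by chemiluminescent reagent, read after 1 h at ambient temperature.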
D3 ag: D3 receptor agonism confirmed, beta-arrestin readout; DiscoveRx D3 beta-arrestin cells, luminescence, 90 min; shares compounds with D2 ag-1; 2,300 tested, 4% active; Potency, µM (doses to about 76.9 µM), actives largely listed as activators; further: nearly all actives have a fitted effect of over 70% in size
Target sequence (P35462 whole entry, looked up): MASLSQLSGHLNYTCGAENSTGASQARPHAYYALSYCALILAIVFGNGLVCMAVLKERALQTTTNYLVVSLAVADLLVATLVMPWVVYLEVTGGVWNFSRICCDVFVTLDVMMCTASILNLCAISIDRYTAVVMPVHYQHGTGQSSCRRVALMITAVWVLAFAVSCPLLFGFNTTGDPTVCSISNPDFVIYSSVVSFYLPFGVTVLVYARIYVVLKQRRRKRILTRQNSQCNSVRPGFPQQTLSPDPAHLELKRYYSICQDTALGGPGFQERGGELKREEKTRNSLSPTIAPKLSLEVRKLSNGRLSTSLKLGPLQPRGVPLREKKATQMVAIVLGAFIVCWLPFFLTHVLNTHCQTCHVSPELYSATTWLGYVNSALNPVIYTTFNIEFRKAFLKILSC
D2 ag-3: counter-screen for D3 agonists: human D2 dopamine receptor agonism | Potency, µM (doses to about 76.9 µM), usual class: activators | 2,300 tested, 5.9% active | shares compounds with D2 ag-1 | DiscoveRx PathHunter D2 beta-arrestin, luminescence, 90 min; response scale: percent relative to full dopamine signal | AID 720507; further: nearly all actives have a fitted effect of over 70% in size
Hits are given with their value. Unless noted, the call rests on the fitted dose curve; in most records, active means well fitted activation curve with a large enough effect; inconclusive means small, poorly fitted or top-dose-only effect; inactive means flat fitted curve, though single readings scatter.

How did O=C(Nc1ccc(C(=O)OCc2cc(=O)n3nc(C4CC4)sc3n2)cc1)c1cccc(F)c1 do in these assays?
D2 ag-1: inactive; D2 PAM-2: inactive

What do the screens show for `C=CCn1c(-c2ccc(OC)cc2)csc1=Nc1c(C)n(C)n(-c2ccccc2)c1=O`?
D2 PAM-1: inactive; D2 antag: 54; D2 ag-1: 67; D2 PAM-2: inactive; D2 ag-2: inconclusive; D3 ag: inactive; D2 ag-3: inconclusive

Results for O=C(O)CCSc1ccc([N+](=O)[O-])cc1[N+](=O)[O-] ?
D2 PAM-1: inactive; D2 PAM-2: inactive; D2 ag-2: inactive; D3 ag: inconclusive; D2 ag-3: inactive

What do the screens show for `Cc1ccc(CN(C(=O)COc2ccc(F)cc2)C2CCS(=O)(=O)C2)o1` (stereo not drawn)?
D2 ag-1: inactive; D2 PAM-2: inactive

Results for COc1ccc(NC(=O)C2(C)CCN2C(=O)c2ccc(C(C)(C)C)cc2)cc1OC (stereo not drawn) ?
D2 PAM-1: inactive; D2 ag-2: inactive

How did CCOCCCNC(=O)C1CCC(CNS(=O)(=O)c2ccc(NC(C)=O)cc2)CC1 (stereo not drawn) do in these assays?
D2 ag-1: inactive; D2 PAM-2: inactive

How did COc1ccc2nc3sc(C(=O)NCCN4CCc5ccccc5C4)cc3cc2c1 do in these assays?
D2 PAM-1: inactive; D2 antag: 53; D2 ag-1: 66; D2 PAM-2: inactive; D2 ag-2: inconclusive; D3 ag: inactive; D2 ag-3: inconclusive

What do the screens show for `Cc1ncc([N+](=O)[O-])n1S(=O)(=O)c1ccc2c(c1)OCCO2`?
D2 PAM-1: inactive; D2 ag-2: inactive

How did CN(CCOc1ccccc1)Cc1ccccc1 do in these assays?
D2 PAM-1: inactive; D2 ag-2: inactive

How did O=C(C1CCN(S(=O)(=O)c2ccc(Cl)c(C(F)(F)F)c2)CC1)N1CCC1 do in these assays?
D2 PAM-1: inactive; D2 antag: inactive; D2 ag-1: inactive; D2 PAM-2: inactive; D2 ag-2: inactive; D3 ag: inactive; D2 ag-3: inactive

What do the screens show for `O=C(Nc1ccccc1O)c1cc(S(=O)(=O)N2CCCC2)ccc1Cl`?
D2 ag-1: inactive; D2 PAM-2: inactive

How did Cc1ccc(C(=O)N2CCN(C34CC5CC(CC(C5)C3)C4)CC2)o1 do in these assays?
D2 PAM-1: inactive; D2 ag-2: inactive; D3 ag: inactive; D2 ag-3: inactive

What do the screens show for `CCCN1C2CCCC1CC(NC(=S)Nc1ccc(OC)cc1)C2` (stereo not drawn)?
D2 PAM-1: inactive; D2 antag: inactive; D2 ag-1: inactive; D2 PAM-2: inactive; D2 ag-2: inactive

How did O=C(c1ccccc1)N1CCN(CC#Cc2ccccc2)CC1 do in these assays?
D2 PAM-1: inactive; D2 PAM-2: inactive; D2 ag-2: inactive; D3 ag: inconclusive; D2 ag-3: inactive

Results for O=C(NCCN1CCN(c2ccccc2)CC1)Nc1cccc(Cl)c1 ?
D2 PAM-1: inactive; D2 antag: 73; D2 ag-1: 75; D2 PAM-2: inactive; D2 ag-2: inconclusive; D3 ag: inconclusive; D2 ag-3: inactive

What do the screens show for `CCCCCCCCC(NC(=O)c1ccc(C#N)cc1)C(=O)NCCC` (stereo not drawn)?
D2 PAM-1: inactive; D2 antag: inactive; D2 ag-1: inactive; D2 PAM-2: inactive; D2 ag-2: inactive; D3 ag: inactive; D2 ag-3: inactive

Results for Cc1cccc(-n2ncc3c(N4CCCC(C)C4)ncnc32)c1 (stereo not drawn) ?
D2 ag-1: inactive; D2 PAM-2: inactive

How did O=C(c1ccccc1)N1CCN(Cc2ccccc2)CC1 do in these assays?
D2 PAM-1: inactive; D2 antag: inactive; D2 ag-1: inactive; D2 PAM-2: inactive; D2 ag-2: inactive; D3 ag: inactive; D2 ag-3: inconclusive

How did COc1ccccc1CNC(=O)C(C)n1c(=O)cc(C(F)(F)F)c2c(C)nn(C)c21 (stereo not drawn) do in these assays?
D2 PAM-2: inactive

Results for CC1CN(CCn2cnc3c(N)ncnc32)CC(C)O1 (stereo not drawn) ?
D2 PAM-1: inactive; D2 antag: 46; D2 ag-1: inactive; D2 PAM-2: inactive; D2 ag-2: inactive; D3 ag: inactive; D2 ag-3: inactive

What do the screens show for `CC(OC(=O)c1ccc(-n2cnnn2)cc1)C(=O)Nc1ccc(F)c(F)c1F` (stereo not drawn)?
D2 PAM-1: inactive; D2 antag: inactive; D2 ag-1: inactive; D2 PAM-2: inactive; D2 ag-2: inactive; D3 ag: inactive; D2 ag-3: inactive

How did O=C(O)c1ccccc1SC1CC(=O)N(c2cccc3ccccc23)C1=O (stereo not drawn) do in these assays?
D2 PAM-1: inactive; D2 antag: inactive; D2 ag-1: 41; D2 PAM-2: inactive; D2 ag-2: inactive; D3 ag: inactive; D2 ag-3: inactive

How did Cc1nc(COc2ccc(C(=O)NCc3ccccc3CN3CCCCC3)cc2)cs1 do in these assays?
D2 PAM-1: inactive; D2 antag: inactive; D2 ag-1: inactive; D2 PAM-2: inactive; D2 ag-2: inactive

What do the screens show for `COc1cccc(-c2cn3c(n2)sc2cc(C(=O)NCc4cccs4)ccc23)c1`?
D2 ag-1: inactive; D2 PAM-2: inactive

What do the screens show for `CC(C)c1ccc(C(=O)Nc2cc(-c3ccccc3F)nn2-c2ccccc2)cc1`?
D2 ag-1: inactive; D2 PAM-2: inactive

How did Cc1ccc(S(=O)(=O)N2CCOC2CNC(=O)C(=O)NCc2ccc3c(c2)OCO3)cc1 (stereo not drawn) do in these assays?
D2 PAM-1: inactive; D2 antag: 66; D2 ag-1: inactive; D2 PAM-2: inactive; D2 ag-2: inactive; D3 ag: inactive; D2 ag-3: inactive

What do the screens show for `O=C(CN1CCN(Cc2ccccc2)CC1)NC(=O)NC1CCCCC1`?
D2 PAM-1: inactive; D2 antag: inactive; D2 ag-1: inactive; D2 PAM-2: inactive; D2 ag-2: inactive

Screening results as filed in PubChem.
